Measurements from the supplement of paper PMC10849652.
Of roughly 8,800 targets only a part is listed; those with a hit were picked by preference. About 0.5% of all pairs of compound and target were hits. A number with no mark means an inactive call.

compound: c1ccc([C@@H]2C[C@H]2NC2CCNCC2)cc1; assay: log2 fold change, soluble protein after heating vs DMSO (PISA); higher = thermal stabilisation; K562 lysate, 10 uM; active = over 0.2 and 3.5 SD of the protein, either way, in both replicates (recomputed)
How it was run: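 Log-two fold change in thermal stability relative to solvent controls is reported from duplicates. For each sample, crude K562 extract from dounce-homogenised pellets in PBS pH 7.4 with 1 mM MgCl2, at 1 mg/mL protein, was treated with 10 μM compound for 30 min. Aliquots heated for 3 min across 48°C-58°C were pooled, brought to 0.5% NP-40 at 4°C and cleared at 21,000xg for 90 min. The supernatant was quantified by TMTpro 16plex LC-MS/MS with channel sums equalised.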

Chain of UniProt Q9Y6I8 (Q9Y6I8 whole entry, looked up): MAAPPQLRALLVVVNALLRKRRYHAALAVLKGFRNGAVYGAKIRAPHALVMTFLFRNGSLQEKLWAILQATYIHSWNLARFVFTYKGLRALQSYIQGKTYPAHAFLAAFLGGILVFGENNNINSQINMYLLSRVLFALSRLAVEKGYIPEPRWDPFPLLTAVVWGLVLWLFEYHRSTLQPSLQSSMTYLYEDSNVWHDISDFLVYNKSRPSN
Chain of UniProt Q53EL6 (Q53EL6 whole entry, looked up): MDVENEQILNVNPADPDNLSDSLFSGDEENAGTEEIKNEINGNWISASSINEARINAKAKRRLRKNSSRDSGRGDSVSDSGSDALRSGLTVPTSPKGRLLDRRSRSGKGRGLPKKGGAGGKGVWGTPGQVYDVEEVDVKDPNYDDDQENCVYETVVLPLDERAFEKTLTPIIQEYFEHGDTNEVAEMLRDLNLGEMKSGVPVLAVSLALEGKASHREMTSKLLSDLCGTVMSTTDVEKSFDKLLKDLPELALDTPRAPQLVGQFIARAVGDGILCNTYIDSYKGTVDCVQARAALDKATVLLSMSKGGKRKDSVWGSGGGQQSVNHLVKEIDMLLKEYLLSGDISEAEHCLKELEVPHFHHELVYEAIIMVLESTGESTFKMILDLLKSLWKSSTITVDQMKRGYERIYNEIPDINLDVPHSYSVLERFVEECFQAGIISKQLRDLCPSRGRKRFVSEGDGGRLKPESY
Chain of UniProt P31323 (P31323 whole entry, looked up): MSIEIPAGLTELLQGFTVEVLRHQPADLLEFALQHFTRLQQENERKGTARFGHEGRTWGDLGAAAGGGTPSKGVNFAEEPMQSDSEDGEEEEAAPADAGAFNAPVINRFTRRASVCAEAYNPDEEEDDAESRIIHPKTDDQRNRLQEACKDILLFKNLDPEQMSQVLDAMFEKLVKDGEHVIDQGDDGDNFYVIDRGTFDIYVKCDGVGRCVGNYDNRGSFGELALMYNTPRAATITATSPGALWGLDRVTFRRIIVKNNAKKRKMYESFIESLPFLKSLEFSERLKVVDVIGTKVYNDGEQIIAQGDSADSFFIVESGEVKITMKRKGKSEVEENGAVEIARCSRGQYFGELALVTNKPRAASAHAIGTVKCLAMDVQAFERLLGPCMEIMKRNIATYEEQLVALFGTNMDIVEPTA
Chain of UniProt O94906 (O94906 whole entry, looked up): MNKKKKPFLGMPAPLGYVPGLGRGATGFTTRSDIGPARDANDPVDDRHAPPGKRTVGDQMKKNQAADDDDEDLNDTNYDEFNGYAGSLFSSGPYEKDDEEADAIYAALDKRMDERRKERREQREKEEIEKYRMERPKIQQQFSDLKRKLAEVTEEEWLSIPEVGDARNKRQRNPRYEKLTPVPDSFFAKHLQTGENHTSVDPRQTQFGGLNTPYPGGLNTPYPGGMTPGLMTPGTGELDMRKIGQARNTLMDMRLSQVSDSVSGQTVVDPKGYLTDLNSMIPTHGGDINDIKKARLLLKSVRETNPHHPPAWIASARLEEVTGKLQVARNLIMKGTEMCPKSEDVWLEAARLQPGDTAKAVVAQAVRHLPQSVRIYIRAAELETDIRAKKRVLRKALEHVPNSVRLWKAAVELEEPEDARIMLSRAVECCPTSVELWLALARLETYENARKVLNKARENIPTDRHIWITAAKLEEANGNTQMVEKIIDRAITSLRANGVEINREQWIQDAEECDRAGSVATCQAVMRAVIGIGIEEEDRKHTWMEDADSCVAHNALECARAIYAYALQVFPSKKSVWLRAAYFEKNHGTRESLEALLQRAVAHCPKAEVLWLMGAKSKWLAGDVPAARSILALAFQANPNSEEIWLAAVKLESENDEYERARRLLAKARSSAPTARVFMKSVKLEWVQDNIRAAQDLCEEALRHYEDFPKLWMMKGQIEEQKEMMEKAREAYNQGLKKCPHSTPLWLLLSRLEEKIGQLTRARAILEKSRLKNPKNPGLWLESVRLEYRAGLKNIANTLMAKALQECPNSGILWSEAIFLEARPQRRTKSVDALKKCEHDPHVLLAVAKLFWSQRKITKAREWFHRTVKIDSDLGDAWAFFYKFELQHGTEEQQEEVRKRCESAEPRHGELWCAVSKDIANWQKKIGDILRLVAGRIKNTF
Chain of UniProt Q29RF7 (Q29RF7 whole entry, looked up): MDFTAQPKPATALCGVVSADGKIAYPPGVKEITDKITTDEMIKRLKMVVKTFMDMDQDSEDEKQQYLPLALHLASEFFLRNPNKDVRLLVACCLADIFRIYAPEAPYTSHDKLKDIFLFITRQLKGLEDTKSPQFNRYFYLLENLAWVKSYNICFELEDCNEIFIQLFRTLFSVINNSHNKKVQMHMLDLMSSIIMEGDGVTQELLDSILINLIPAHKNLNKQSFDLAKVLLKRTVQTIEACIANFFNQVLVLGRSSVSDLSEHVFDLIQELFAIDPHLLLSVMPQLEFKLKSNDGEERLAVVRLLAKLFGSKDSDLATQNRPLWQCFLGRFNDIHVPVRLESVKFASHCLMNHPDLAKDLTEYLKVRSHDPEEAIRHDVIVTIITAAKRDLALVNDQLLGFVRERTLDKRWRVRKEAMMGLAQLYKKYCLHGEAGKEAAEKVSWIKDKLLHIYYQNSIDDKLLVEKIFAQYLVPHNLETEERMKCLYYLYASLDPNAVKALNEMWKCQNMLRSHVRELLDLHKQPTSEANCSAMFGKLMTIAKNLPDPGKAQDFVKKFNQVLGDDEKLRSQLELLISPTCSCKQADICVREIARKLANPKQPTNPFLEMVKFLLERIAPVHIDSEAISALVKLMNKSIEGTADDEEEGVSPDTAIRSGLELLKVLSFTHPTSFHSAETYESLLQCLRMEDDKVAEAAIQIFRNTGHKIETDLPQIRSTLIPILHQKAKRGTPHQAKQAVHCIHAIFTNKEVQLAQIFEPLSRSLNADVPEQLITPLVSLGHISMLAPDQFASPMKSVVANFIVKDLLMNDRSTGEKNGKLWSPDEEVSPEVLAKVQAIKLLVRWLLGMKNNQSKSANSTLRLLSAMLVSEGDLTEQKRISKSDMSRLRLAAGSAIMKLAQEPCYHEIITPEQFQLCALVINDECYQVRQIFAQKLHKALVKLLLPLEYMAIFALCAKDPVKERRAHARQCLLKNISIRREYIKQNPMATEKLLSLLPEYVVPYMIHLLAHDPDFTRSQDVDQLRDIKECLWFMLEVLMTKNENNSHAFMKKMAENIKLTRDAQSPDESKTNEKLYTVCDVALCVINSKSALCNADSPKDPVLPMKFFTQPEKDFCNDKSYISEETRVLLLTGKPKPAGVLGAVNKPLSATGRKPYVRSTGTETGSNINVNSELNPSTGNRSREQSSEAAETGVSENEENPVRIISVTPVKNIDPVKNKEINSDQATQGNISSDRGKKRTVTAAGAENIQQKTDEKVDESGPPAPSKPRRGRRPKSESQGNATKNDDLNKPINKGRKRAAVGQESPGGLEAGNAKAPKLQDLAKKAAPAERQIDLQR
Chain of UniProt P49642 (P49642 whole entry, looked up): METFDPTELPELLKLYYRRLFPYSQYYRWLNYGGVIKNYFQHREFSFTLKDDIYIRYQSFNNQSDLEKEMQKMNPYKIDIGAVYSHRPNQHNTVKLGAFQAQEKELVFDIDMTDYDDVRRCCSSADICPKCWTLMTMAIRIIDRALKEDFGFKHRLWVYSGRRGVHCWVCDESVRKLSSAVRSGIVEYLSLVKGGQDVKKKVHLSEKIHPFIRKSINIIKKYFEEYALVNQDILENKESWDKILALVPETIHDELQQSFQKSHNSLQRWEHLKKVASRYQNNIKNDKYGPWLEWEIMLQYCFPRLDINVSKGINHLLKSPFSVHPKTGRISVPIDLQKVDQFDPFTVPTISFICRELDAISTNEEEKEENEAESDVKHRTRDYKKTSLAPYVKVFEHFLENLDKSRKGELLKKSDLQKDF
Chain of UniProt Q96C36 (Q96C36 whole entry, looked up): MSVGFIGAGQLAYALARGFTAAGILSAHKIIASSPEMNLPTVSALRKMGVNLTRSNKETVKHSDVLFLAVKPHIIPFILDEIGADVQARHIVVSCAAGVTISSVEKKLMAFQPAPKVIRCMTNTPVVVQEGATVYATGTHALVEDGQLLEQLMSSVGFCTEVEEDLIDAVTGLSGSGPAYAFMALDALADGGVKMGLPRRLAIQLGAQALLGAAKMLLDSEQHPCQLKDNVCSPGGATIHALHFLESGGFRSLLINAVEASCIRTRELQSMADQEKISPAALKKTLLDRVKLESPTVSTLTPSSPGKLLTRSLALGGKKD
Chain of UniProt Q8WUM4 (Q8WUM4 whole entry, looked up): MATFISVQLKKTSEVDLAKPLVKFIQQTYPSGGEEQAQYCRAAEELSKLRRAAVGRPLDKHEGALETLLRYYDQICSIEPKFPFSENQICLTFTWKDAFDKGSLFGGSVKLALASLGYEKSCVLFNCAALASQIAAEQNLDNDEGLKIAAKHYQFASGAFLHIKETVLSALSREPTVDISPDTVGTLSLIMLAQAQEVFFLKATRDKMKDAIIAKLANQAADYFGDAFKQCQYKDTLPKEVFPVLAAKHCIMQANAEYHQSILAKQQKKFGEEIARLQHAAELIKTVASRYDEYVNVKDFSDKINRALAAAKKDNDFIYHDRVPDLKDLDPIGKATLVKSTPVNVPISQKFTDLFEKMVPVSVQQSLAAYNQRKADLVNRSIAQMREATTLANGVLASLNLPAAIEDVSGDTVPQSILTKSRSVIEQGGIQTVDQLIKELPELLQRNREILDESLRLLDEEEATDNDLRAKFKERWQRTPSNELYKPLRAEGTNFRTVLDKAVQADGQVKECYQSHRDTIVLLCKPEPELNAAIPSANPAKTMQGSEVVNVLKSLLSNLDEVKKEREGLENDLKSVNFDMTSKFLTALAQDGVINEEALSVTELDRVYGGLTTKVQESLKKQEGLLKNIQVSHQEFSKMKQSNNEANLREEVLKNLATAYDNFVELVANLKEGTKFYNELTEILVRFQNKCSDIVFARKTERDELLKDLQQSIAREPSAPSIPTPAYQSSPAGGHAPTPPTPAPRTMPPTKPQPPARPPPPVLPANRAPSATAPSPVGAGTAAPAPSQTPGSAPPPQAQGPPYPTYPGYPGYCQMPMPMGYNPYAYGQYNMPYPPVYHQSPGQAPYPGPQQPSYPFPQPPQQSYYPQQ

Target	log2 fold change
PRKD2 isoform 3 (UniProt Q9BZL6)	0.104
PIK3C3 (UniProt Q8NEB9)	-0.114
PCLAF (UniProt Q15004)	-0.039
PRKRA (UniProt O75569)	0.036
PSTPIP2 (UniProt Q9H939)	0.027
PRIM1 (UniProt P49642)	0.047
PRKAR2B (UniProt P31323)	0.068
PPP3CA isoform 2 (UniProt Q08209)	0.043
PPP2R5B (UniProt Q15173)	0.066
PDE2A (UniProt O00408)	0
PDCD6IP (UniProt Q8WUM4)	0.085
PRPF6 (UniProt O94906)	0.04
PDS5A (UniProt Q29RF7)	0.019
PIP4K2C (UniProt Q8TBX8)	-0.011
PYCR2 (UniProt Q96C36)	-0.054
POLA1 (UniProt P09884)	0.002

Target	log2 fold change
PIK3R1 (UniProt P27986)	-0.007
PUM1 isoform 3 (UniProt Q14671)	0.054
PXMP4 (UniProt Q9Y6I8)	0.041
POC5 (UniProt Q8NA72)	-0.097
PDCD10 (UniProt Q9BUL8)	-0.064
PLIN2 (UniProt Q99541)	0.014
PDCD4 (UniProt Q53EL6)	0.001
PHACTR4 isoform 2 (UniProt Q8IZ21)	0.264
PTP4A1 (UniProt Q93096)	0.041
PRAME (UniProt P78395)	0.026
PLEKHF1 (UniProt Q96S99)	0.014
PIK3R2 (UniProt O00459)	-0.007
PGRMC1 (UniProt O00264)	-0.039
PPCDC (UniProt Q96CD2)	-0.191
PTPN6 isoform 4 (UniProt P29350)	0.133
PWP2 (UniProt Q15269)	0.061
